Experimental data published in PubChem BioAssay AID1026 (Columbia University Molecular Screening Center, 2008).

Biological target: Bifunctional epoxide hydrolase 2 (Homo sapiens) (UniProt P34913)
Assay: sEH inhibitor concentration-response potency, dose response, biochemical, human sEH, fluorescence, Infinite200 (AID 1026)
Conditions: recombinant human sEH, fluorogenic substrate, at 0.2 µM, active compounds read high; call rule not given here

Chain of Bifunctional epoxide hydrolase 2 (Homo sapiens) (P34913 whole entry, looked up): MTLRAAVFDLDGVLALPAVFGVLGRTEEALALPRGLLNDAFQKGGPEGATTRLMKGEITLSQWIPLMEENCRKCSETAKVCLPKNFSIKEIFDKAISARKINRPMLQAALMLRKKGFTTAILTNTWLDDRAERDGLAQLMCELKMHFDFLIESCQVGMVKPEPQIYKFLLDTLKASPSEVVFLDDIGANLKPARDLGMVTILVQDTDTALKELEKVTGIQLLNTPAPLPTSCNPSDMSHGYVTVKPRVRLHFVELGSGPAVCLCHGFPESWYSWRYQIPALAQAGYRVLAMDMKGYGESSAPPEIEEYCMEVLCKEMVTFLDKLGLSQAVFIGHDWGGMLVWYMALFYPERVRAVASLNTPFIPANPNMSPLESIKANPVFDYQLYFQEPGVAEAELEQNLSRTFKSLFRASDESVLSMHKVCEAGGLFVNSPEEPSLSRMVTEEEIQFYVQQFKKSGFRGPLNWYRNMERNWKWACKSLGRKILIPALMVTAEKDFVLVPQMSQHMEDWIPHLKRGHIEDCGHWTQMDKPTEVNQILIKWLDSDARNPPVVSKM

inhibition, inactive:
CCCOc1cccc(/C=N/NC(=O)c2csc(C)c2C)c1 49.7%
O=C(NCc1ccc2c(c1)OCO2)C1CCN(c2ccc(S(=O)(=O)N3CCCC3)cc2)CC1 52.2%
CC(NC(=O)CSc1nnc(-c2cccc(S(=O)(=O)N3CCCCC3)c2)o1)C12CC3CC(CC(C3)C1)C2 (stereo not given) 66%
CCCCCC(=O)Nc1ccc2oc(-c3ccncc3)nc2c1 31.2%
O=C(NCCSCc1ccco1)Nc1cccc(Cl)c1 46.2%
NS(=O)(=O)c1ccc(CNC(=O)/C=C/c2c(Cl)cccc2Cl)cc1 51.6%
O=C(Nc1ccc2c(c1)nc1n2CCN(Cc2ccccc2)C1)NC1CCCCC1 58.4%
Cc1cc2nc(-c3ccc(SCC(=O)N4CCN(C(=O)c5ccco5)CC4)nc3)[nH]c2cc1C 48%
O=C(N/N=C/c1cccc(O)c1)c1csc2ccccc12 54.3%
COc1ccc(NC(=O)N2CCCC(c3nc(-c4ccc(C(C)C)cc4)no3)C2)cc1 (stereo not given) 64.5%
CCOc1ccc(NC(=O)NCCCSC2CCCCC2)cc1 54.6%
O=C(/C=C/c1cc2c(cc1Br)OCO2)NCc1ccc(Cl)cc1 60.5%
COc1cccc(CNC(=O)C2CCC(CNS(=O)(=O)c3cccc4nsnc34)CC2)c1 (stereo not given) 50.1%
CC(C)(C)c1ccc(C(=O)N2CCC(C(=O)NCCC3=CCCCC3)CC2)cc1 38%
Cc1cc2cc(CNC(=O)NC3CCCCC3)ccc2[nH]1 60%
CC(C)c1ccc(NC(=O)N2CCC(c3nc4ccccc4o3)CC2)cc1 66.3%
Cc1ccccc1OCCCC(=O)Nc1ccc(Br)cc1 69.8%
O=C(Nc1ccc(F)c(F)c1)NC1CCCCC1 55.5%
O=C(Nc1cccc(C(F)(F)F)c1)NC1CCCCC1 66.5%
O=C(Nc1cccc(F)c1)NC1CCCCC1 51.9%
O=C(Nc1cccc2ccccc12)c1ccc(OC(=S)N2CCOCC2)cc1 68.8%
Cc1ccccc1-c1nc(CN2CCC(C(=O)NCCC3=CCCCC3)CC2)c(C)o1 55.6%
CCN(CCNC(=O)Nc1ccc(Cl)cc1)c1ccccc1 39.1%
O=C(Nc1ccc2c(c1)nc1n2CCN(C2CCCCC2)C1)NC1CCCCC1 72.7%
COc1ccc(CNC(=O)/C=C/c2cc3c(cc2Br)OCO3)cc1 58.5%
Cc1oc(-c2ccccc2F)nc1CN1CCC(C(=O)NC2CCCCCCC2)CC1 63.1%
O=C(NCCC1=CCCCC1)c1ccc2c(c1)N(Cc1ccccc1)C(=O)CS2 52.3%
CCOC(=O)c1sc(NC(=O)c2ccc(C)s2)cc1C 59.1%
Cc1nn(Cc2ccccc2Cl)c(C)c1NC(=O)NC12CC3CC(CC(C3)C1)C2 66%
Cc1cccc(NC(=O)Nc2cccc(Oc3c(F)c(F)c(F)c(F)c3F)c2)c1 47.7%
O=C(Nc1ccc(Cl)cc1)N1CCC(c2nc(-c3ccccc3Cl)no2)CC1 62.8%
CCc1cccc(NC(=O)NC2CCCCC2)c1 70.5%
COc1ccc(CCN2C(=O)C3C4CC(C5C(C(=O)N/N=C\c6ccc(Cl)cc6)=NOC45)C3C2=O)cc1OC (stereo not given) 67.1%
CCc1ccc(/C=N/NC(=O)c2ccc(OC3CCCC3)cc2)s1 65.8%
CC(=O)N1CCN(c2ccc(NC(=O)COc3ccc(Cl)cc3Cl)cc2)CC1 38.5%
O=C(Nc1ccc2c(c1)OCCO2)NC1CCCCC1 52.7%
O=C(Nc1ccccc1)Nc1ccc(S(=O)(=O)N2CCCCC2)cc1 72.3%
C/C(=N\NC(=O)c1cccc(S(=O)(=O)Nc2ccccc2Cl)c1)c1ccc(-n2ccnc2)cc1 56%
Cc1ccccc1C(=O)N1CCN(c2ccc(NC(=O)CSc3ccc(Cl)cc3)cc2)CC1 60.1%
Cc1ccc(Cn2ccc(=O)c(Cc3c(Cl)cccc3Cl)c2C)cc1 63.6%
